One may read the inhibition as the drop in the measured response relative to a control, in per cent.

Structures are written as SMILES. Among all 190,000 compounds or so, about 4,000 (2.1%) were called active. No stated cut-off is given here; in the data, active means inhibition above about 58%; inactive means the rest, inconclusive results apart; tested in S. cerevisiae. For the sample, actives were picked, then their nearest neighbours and some compounds at random.

From PubChem BioAssay AID1362 (SRMLSC, 2008) come the findings set out here.

The nature of the test: growth inhibition of WT strain, primary screen, mitochondrial fusion inhibitor project, WT and mutant strains, chemical genetic (AID 1362). The conditions noted are these: mitochondrial fusion phenotypic screen, at 10 µM.
Where [1] appears, read: WT strain, growth inhibition, stronger effect = higher value.

For `CN1CCCN(C(=O)C2CCCCC2)CC1`, the inhibition under setting [1] is 2.94% (inactive) and the inhibition (mutant strain inhibition) is -4.71%.

In the case of `CCN(c1ccc2c(c1)OCO2)S(=O)(=O)c1cc(Br)cc2c1N(C(=O)C1CC1)CC2`, the inhibition is 82.3% (active) under setting [1] and 13.7% (mutant strain inhibition).

Take `CCOC(=O)c1cccc(NC(=O)CCOc2ccccc2)c1`: the inhibition is, setting by setting: under setting [1], 3.69% (inactive); (mutant strain inhibition) 2.18%.

On to `O=C(COC(=O)c1ccc(O)cc1)Nc1nccs1`, for which the inhibition by setting is: under setting [1], -7.58% (inactive); (mutant strain inhibition) 1.79%.

Take `Cc1ccc2c(c1)C1CN(C)CCC1N2C(=S)Nc1ccc(OC(F)F)cc1` (centres undefined): the inhibition under setting [1] was 17.8% (inactive) and the inhibition (mutant strain inhibition) came out at 8.65%.

Consider `O=C(CSc1ncn[nH]1)NCc1ccc2c(c1)OCO2`, for which the inhibition is -7.65% (inactive) under setting [1] and 6.4% (mutant strain inhibition).

For `COc1ccc(-c2nn(-c3ccccc3)cc2C(=O)Nc2nccs2)cc1OC`, the inhibition runs as follows: under setting [1], 26.6% (inactive); (mutant strain inhibition) -2.08%.

Regarding `CCCOc1ccc(C(=O)C(CCC(CNCC)C(=O)c2ccc(OCCC)cc2)CNCC)cc1` (centres undefined), the inhibition runs as follows: under setting [1], 72.9% (active); (mutant strain inhibition) 35.9%.

As for `Cn1c(N)c(C(=O)COC(=O)c2ccccc2NCc2ccco2)c(=O)n(C)c1=O`, the inhibition was 12.2% (inactive) under setting [1] and -19.6% (mutant strain inhibition).

On to `COc1ccccc1NC(=S)N1CCC(NC(=O)C23CC4CC(CC(C4)C2)C3)CC1`, for which the inhibition is, setting by setting: under setting [1], -5.17% (inactive); (mutant strain inhibition) 19%.

For the compound `Cc1ccc(Cl)c(NC(=O)CN2CCN(C=O)CC2)c1`, the inhibition is -7.62% (inactive) under setting [1] and 12.5% (mutant strain inhibition).

Consider `CN(C)CCCN1C(=O)CSC1c1ccc([N+](=O)[O-])cc1` (centres undefined), for which the inhibition reads like this: under setting [1], -4.48% (inactive); (mutant strain inhibition) 1.39%.

As for `O=C(COC(=O)c1ccco1)NCc1ccc(Cl)cc1`, the inhibition was 2.75% (inactive) under setting [1] and -1.13% (mutant strain inhibition).

Turning to `C=CCN(CC=C)CCOc1ccccc1[N+](=O)[O-]`, the inhibition is, setting by setting: under setting [1], 1.42% (inactive); (mutant strain inhibition) 1.87%.

As to `O=C(Nc1ccccc1C(=O)O)c1cc(S(=O)(=O)N2CCCCC2)cs1`, the inhibition is 1.49% (inactive) under setting [1] and -6% (mutant strain inhibition).

Consider `O=C(c1ccccc1)c1ccc(OCC(O)CN2CCCC2)cc1` (centres undefined), for which the inhibition runs as follows: under setting [1], -8.18% (inactive); (mutant strain inhibition) 5.68%.

Consider `O=C(Nc1cccc(S(=O)(=O)N2CCCCC2)c1)c1ccc2c(c1)OCO2`, for which the inhibition under setting [1] was 9.86% (inactive) and the inhibition (mutant strain inhibition) came to 4.97%.

With `OCC1(CCc2ccccc2)CCN(Cc2ccc3nsnc3c2)CC1`, the inhibition reads like this: under setting [1], 9.84% (inactive); (mutant strain inhibition) 25.4%.

With `CCC(C(=O)OCC(=O)Nc1c(Cl)cc(Cl)cc1Cl)c1ccccc1` (centres undefined), the inhibition is 11.1% (inactive) under setting [1] and -9.47% (mutant strain inhibition).

In the case of `Cc1nc(N2CCOCC2)c2c(C)c(C(=O)Nc3ccc(C(F)(F)F)cc3)sc2n1`, the inhibition is 47.4% (inactive) under setting [1] and -8.5% (mutant strain inhibition).

As for `CCn1ccnc1CN1CCCC(C(=O)c2ccc3c4c(cccc24)CC3)C1` (centres undefined), the inhibition under setting [1] was 42.3% (inactive) and the inhibition (mutant strain inhibition) came to 36.2%.

On to `C/C(=N/NC(=O)c1ccc(Br)o1)c1ccc(C)o1`, for which the inhibition under setting [1] was -7.01% (inactive) and the inhibition (mutant strain inhibition) is -8.07%.

Consider `COC(=O)Cc1ccc(Oc2ncc(C(F)(F)F)cc2Cl)cc1`, for which the inhibition under setting [1] is 13.6% (inactive) and the inhibition (mutant strain inhibition) was 17.5%.

As to `Cc1cccc(NC(=O)c2nnn(-c3cccc(C(F)(F)F)c3)c2N)c1`, the inhibition under setting [1] is -4.08% (inactive) and the inhibition (mutant strain inhibition) is -7.16%.

Take `Cc1cc(-c2nnc(CCC(=O)NC(c3ccccc3)c3ccccc3)o2)no1`: the inhibition by setting is: under setting [1], 7.01% (inactive); (mutant strain inhibition) 6.86%.

With `COCCN(C(=O)c1ccco1)c1nnc(-c2ccc(OC)cc2)s1`, the inhibition was -4.3% (inactive) under setting [1] and -8.85% (mutant strain inhibition).

Take `Cc1ccc(NC(=O)c2csc3c2CCCC3)cc1`: the inhibition by setting is: under setting [1], 11.5% (inactive); (mutant strain inhibition) 21.5%.

On to `COc1ccc(OC)c(C(=O)c2coc3ccc(OC)cc23)c1`, for which the inhibition was 80.9% (active) under setting [1] and 15.4% (mutant strain inhibition).

`CC1(C)CCCC2=C1CC1C(=O)N(c3ccccc3)C(=O)C1C2` (centres undefined): the inhibition under setting [1] was 6.4% (inactive) and the inhibition (mutant strain inhibition) worked out at -1.63%.

In the case of `CN(C)S(=O)(=O)c1cccc(NC(=O)COC(=O)/C=C/c2cccs2)c1`, the inhibition under setting [1] is 0.4% (inactive) and the inhibition (mutant strain inhibition) came to -0.76%.

For the compound `COc1ccccc1NC(=S)N1CCN(C(c2ccccc2)c2ccccc2)CC1`, the inhibition under setting [1] was 58.8% (active) and the inhibition (mutant strain inhibition) is 38.3%.

For `Cc1ccc(C(=O)O)cc1N1C(=O)CCCC1=O`, the inhibition reads like this: under setting [1], -14.9% (inactive); (mutant strain inhibition) -14.6%.

Turning to `Cc1ccc(NCc2n[nH]c(=S)n2-c2ccccc2)cc1Cl`, the inhibition by setting is: under setting [1], -7.14% (inactive); (mutant strain inhibition) 3.54%.

`O=c1cc(N2CCN(Cc3ccccc3)CC2)c(-c2ccccc2)n[nH]1`: the inhibition reads like this: under setting [1], -12.8% (inactive); (mutant strain inhibition) -10.6%.

Consider `O=C(c1ccc(Cl)c([N+](=O)[O-])c1)N1CCN(c2ccccc2)CC1`, for which the inhibition reads like this: under setting [1], 65.8% (inactive); (mutant strain inhibition) 70.4%.

With `COc1cc(/C=N/O)cc(Br)c1OCc1cccc(Cl)c1`, the inhibition reads like this: under setting [1], 91.4% (active); (mutant strain inhibition) 76.3%.

Consider `O=S1(=O)CC/C(=N\Nc2ccc(F)cc2)c2ccsc21`, for which the inhibition under setting [1] was 26.2% (inactive) and the inhibition (mutant strain inhibition) was 34.7%.

`Cc1cc(/C=N/NC(=O)c2cccnc2)c(C)n1CC(C)C`: the inhibition by setting is: under setting [1], -2.78% (inactive); (mutant strain inhibition) -1.44%.

With `Cc1cccc(OCC(O)CN2CCN(CCN3C(=O)c4cccc5cccc(c45)C3=O)CC2)c1C` (centres undefined), the inhibition runs as follows: under setting [1], 64.5% (active); (mutant strain inhibition) 57.3%.

For `CC(C)(C)Cc1nnc(NC(=O)c2cc(-c3ccccc3)nc3ccccc23)s1`, the inhibition was 34.7% (inactive) under setting [1] and 9.7% (mutant strain inhibition).

On to `COc1ccc2c(c1)CCc1c(C(=O)N3CCc4ccccc4C3)noc1-2`, for which the inhibition is, setting by setting: under setting [1], 73.9% (active); (mutant strain inhibition) 68%.

In the case of `CCC(C(=O)OCC(=O)Nc1ccccc1-c1ccccc1)c1ccccc1` (centres undefined), the inhibition under setting [1] is 70.9% (active) and the inhibition (mutant strain inhibition) stood at -2.32%.
